Experimental data reported in the supplement of paper PMC10681739.

Biological target: RUNX1 (UniProt Q01196)
Test: RUNX1 binding intensity (PBM fluorescence) in presence of ETS1, normalised to RUNX1-only experiment (arbitrary fluorescence units); higher = stronger binding
Conditions: RUNX1 concentration 2 nM; ETS1 concentration 25 nM
Description: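 Cooperative gcPBM on 36-bp genomic probes with neighbouring ETS1 and RUNX1 sites. Recombinant human RUNX1 (2 nM) was incubated alone or with ETS1 (25 nM) and detected with anti-RUNX1 antibody plus Alexa488 secondary. Values are medians over 4 replicate spots; the RUNX1+ETS1 data were normalised to the RUNX1-only data. The probes sit in constant array flanks that are not printed.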
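Further: Full-length recombinant human ETS1 or RUNX1 bound to double-stranded 36-bp genomic probes on microarrays, detected by protein-specific primary antibody and Alexa488 secondary, spot fluorescence as median of four replicate spots.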

Sequence of RUNX1 (Q01196 whole entry): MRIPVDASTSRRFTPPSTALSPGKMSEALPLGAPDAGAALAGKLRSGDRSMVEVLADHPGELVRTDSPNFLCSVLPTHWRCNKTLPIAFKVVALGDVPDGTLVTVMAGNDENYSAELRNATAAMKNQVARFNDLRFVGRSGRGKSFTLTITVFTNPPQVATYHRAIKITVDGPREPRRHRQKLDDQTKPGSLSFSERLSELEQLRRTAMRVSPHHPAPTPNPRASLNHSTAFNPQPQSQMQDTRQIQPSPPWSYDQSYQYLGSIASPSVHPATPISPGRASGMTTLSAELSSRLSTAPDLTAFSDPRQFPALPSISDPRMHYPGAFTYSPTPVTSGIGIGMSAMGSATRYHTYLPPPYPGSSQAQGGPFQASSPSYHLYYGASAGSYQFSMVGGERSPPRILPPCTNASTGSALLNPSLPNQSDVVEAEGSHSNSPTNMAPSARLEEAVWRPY

Sequence	RUNX1 binding intensity
CCAATGGGCAGGCGGAAACCGCGGGCTCGTGCTCCC	1350
GTCACAGGAAAGAAGGAGCCTCGCCTTAACCGCACC	1310
GGGGCGGCTTCCGGCGGCGTGACCTGACCGCAAGAG	9110
CCCAATTTCCTTTGCTCTGCTGTCTGCCAACCGCAA	4340
GGAGCGCGCCGGAAACGCGCGGCTGCGGCCCGGGAG	1320
CACGCCTGCGGAAGATGAAAACCACACGTCATGCAG	915
GCTCCTCCCGGATATAAAGCCCCAAACCACGCCACT	1410
GGCGCGGGCTGCTTCCGGTCTGCGGGCCTGAGGAGG	1770
GGGCCCGGGCCAGGAAGTGGTTTTGCAGAGGTGTTT	1930
CCCACCCGGAAATGAGCCAACAGTGGTTTCGCCCCG	1380
CCATATCTGGCTTCCTAAGGAGGAACCACAAACCGT	1080
TCTGGGGGAGGGGAAGGATGTGGTTTGCAGAGCGGA	1470
CTGTGAGGCGGAAGTGGCGGGCTCTGTGGGCGCAAG	1430
GACATCCAGGAAGTGGTGAGAAACCACGTGTGTGTT	3070
GTGGGAGCGGAAGCCTGAGCGGCCTGCGGCCTCCGG	1040
ATGAACCACTTCCTGTGTGTTCCCACAGAGGTCAGG	7110
AACGACAAACCGGAAGTATGGTTTGCCGCCTGAAGC	1620
AGGAGCCGGAAGTCCCGCCCACGCACCCCCCGCAGG	1770
AGCTGTTTGGTCACAGGATGTGGTTATTAGAATAGG	4040
